# “And” between values parts separate entries of the source, which are not always exact repeats. Equal entries are not always repeated. Results filed as inconclusive are left out. Where a structure was tested more than once in an assay, its records may differ in their call. The source made the active and inactive calls. The call rests on the fitted dose curve; in most records, active means well fitted cell-killing curve with a large enough effect; inconclusive means small, poorly fitted or top-dose-only effect, or effect the other way; inactive means no such curve, though single readings can be large or run the other way.
# Experiment: Viability qHTS for spleen associated tyrosine kinase inhibitor (SYKi) drug resistant MV4-11 cells (AID 1963824); further: nearly all actives have a fitted effect of over 35% in size
# Conditions: SYKi-resistant MV4-11 viability, CellTiter-Glo, 72 h; series mostly up to 45 µM; viability, % of control: at the top concentration
# From the text: Department of Medicine, Hematology/Oncology
# University Hospital Frankfurt, Germany.
# Trials have shown promising clinical activity of the selective SYK inhibitor entospletinib in patients with high expressing HOXA9/MEIS1 acute leukemias. As the development of resistance mechanisms is a common problem in the use of targeted drugs, we performed a chemical library screen to identify drug sensitivities in SYK inhibitor resistant AML cells. […] Glucocorticoids are potent immunosuppressants which work in part by inhibiting the transcription of cytokine genes.
# Described herein is a viability screen to look for activity in the SYK inhibitor drug resistant cell line against four NCATS compound libraries (MIPE 5.0, NPC, NPACT, and Kinase) totaling 11372 compounds. Active hits were reacquired for confirmation and further secondary assay testing.
# SEQUENCE No. (e.g., 1, 2, 3, etc.); […] (e.g., Cells, Incubation, Reagent, etc.); VALUE; DESCRIPTION.
# 1; Media; 2uL; white, solid-bottom Corning assay plate.
# 2; Compounds; 23nL; Echo acoustic dispenser.
# 3; Cell; 5uL; 500 cells per well.
# 4: Incubation; 72hr; 37 C, 5% CO2, 95% humidity.
# 5; Reagent; 3uL; CellTiter-Glo reagent (Promega).
# 6; Incubation; 10min; room temperature.
# 7; Detection; Luminescence; ViewLux plate reader (PerkinElmer).
# NOTES (numbers refer to Sequence numbers above
# 1. Quantitative high-throughput screening (qHTS) of small molecule compounds was conducted on drug resistant SYKi MV4-11 cell line.
# 2. Twenty-three nanoliter of small molecule compounds were added to each assay plates using the Echo acoustic dispenser (Beckman Coulter).
# 3. Cells were seeded into the assay plates at a final density of 500 cells in 5uL of media per well using the Multidrop Combi dispenser.
# 4. Plates were covered with stainless steel gasketed lids and incubated for 72 hours at standard cell culture conditions.
# 5. Viability was assessed by adding 3uL of CellTiter-Glo detection reagent (Promega).
# 6. Plates were covered with gasket lids and incubated for 10 minutes at room temperature.
# 7. Luminescence was measured on a ViewLux plate reader (PerkinElmer).
# Potency means the concentration at half of the fitted maximal effect.
Compound,"viability, % of control",Potency
N[C@@]1(C(=O)O)CS(=O)(=O)[C@H]2[C@H](C(=O)O)[C@H]21,81.2% (inactive),
CCCC(CCC)C(=O)O,98.4% (inactive),
Nc1ccc(F)cc1NC(=O)c1ccc(CNC(=O)/C=C/c2cccnc2)cc1,,0.833 µM (active)
COc1cc(O)c(C(=O)CCc2ccc(O)cc2)c(O[C@@H]2O[C@H](CO)[C@@H](O)[C@H](O)[C@H]2O)c1,,11.2 µM (active)
C=C1C(=O)OC2CC(COC(=O)C(C)C)=C(C(C)CCCOC(C)=O)[C@@H](OC(C)=O)C12 (stereo not given in full),,8.93 µM (active)
NC(=O)Nc1cc(-c2cccc(F)c2)sc1C(=O)N[C@H]1CCCNC1,4.38% (inactive),
O=C(NNc1nc2cc(F)ccc2n2cccc12)c1cnccn1,,0.731 µM (active)
CN(C)CCNC(=O)c1cccn2c(=O)c3cc4ccccc4cc3nc12,,0.422 µM (active)
CN(c1ccc(NC(=O)Nc2ccccc2)cc1)S(=O)(=O)c1cnn(-c2ccc(F)cc2)c1,,23.1 µM (active)
CC(=O)Nc1ccc(S(=O)(=O)Nc2cc(C)on2)cc1,107% (inactive),
Clc1ccc2c(c1)C(N1CCNCC1)=Nc1ccccc1O2,,13.3 µM (active) and inactive
NC(=O)c1ncn([C@@H]2O[C@H](CO)[C@@H](O)[C@H]2O)c1N,117% (inactive),
C[C@@]12CC3(S(=O)(=O)O)OC(O1)[C@]1(COC(=O)c4ccccc4)[C@H]3C[C@]21O[C@@H]1O[C@H](CO)[C@@H](O)[C@H](O)[C@H]1O,97.7% [at 17.3 µM] (inactive),
CCCCCCCCCCCCCCCCO,89.7% (inactive),
CCCc1nc(C(C)(C)O)c(C(=O)O)n1Cc1ccc(-c2ccccc2-c2nn[nH]n2)cc1,86.6% (inactive),
CC(C)C(=O)OCc1cccc(OC(=O)[C@@H]2N3C(=O)[C@@H](NC(=O)Cc4ccccc4)[C@H]3SC2(C)C)c1,,7.5 µM (active)
C=C1CC[C@@H]2[C@](C)(CO)[C@H](O)CC[C@@]2(C)[C@@H]1C/C=C1/C(=O)OC[C@H]1O,,2.95 µM (active)
NS(=O)(=O)OC[C@@H]1C[C@@H](n2ccc3c(N[C@H]4CCc5ccccc54)ncnc32)C[C@@H]1O,,73.1 nM (active) and 82 nM (active) and 74.2 nM (active)
C=C1/C(=C\C=C2/CCC[C@]3(C)[C@@H]([C@H](C)CCCC(C)(C)O)CC[C@@H]23)C[C@@H](O)C[C@@H]1O,,1.48 µM (active)
CCN1CCC[C@H]1CNC(=O)c1cc(S(N)(=O)=O)ccc1OC,,inactive

Compound,"viability, % of control",Potency
CC(=O)OCC1OC(O[C@H]2CC[C@]34C[C@]35CC(O)[C@]3(C)[C@@H]([C@H](C)CC/C=C(\C)C(=O)O)C(O)C[C@@]3(C)C5CC[C@H]4C2(C)C)C(O)C(O)C1OC1OCC(O)C(O)C1O (stereo not given in full),79.7% [at 9.25 µM] (inactive),
C#Cc1cccc(Nc2ncnc3cc(OCCOC)c(OCCO)cc23)c1,,2.63 µM (active)
CNc1nc(Cc2ccccc2)nc2c1CCNC[C@@H]2C,,11.6 µM (active)
C=C1C(O)CC2C(C(=O)O)=COC(O[C@@H]3O[C@H](COC(=O)c4ccc(O)cc4)[C@@H](O)[C@H](O)[C@H]3O)C12 (stereo not given in full),102% [at 17.3 µM] (inactive),
CCNCCS(=O)(=O)NC[C@@]1(c2ccccc2)SC(NC(=O)C(C)(C)C)=NN1C(=O)C(C)(C)C,,0.003 µM (active)
CCOC(=O)[C@H](CCc1ccccc1)CC1(C(=O)N[C@H]2CCc3ccccc3N(CC(=O)O)C2=O)CCCC1,,14.6 µM (active)
Cc1cc(C)nc(NS(=O)(=O)c2ccc(NC(=S)NC(=O)COc3ccc(Br)cc3Cl)cc2)n1,95.9% (inactive),
CCCN(CCC)C(=O)C(CCC(=O)O)NC(=O)c1ccccc1 (stereo not given),,inactive
Cc1cccc(Nc2nc(N[C@@H]3CCCC[C@H]3N)ncc2C(N)=O)c1,,2.63 µM (active)
O=C(O)/C(S)=C/c1ccc(I)cc1,100% (inactive),
CCCCNC(=O)NS(=O)(=O)c1ccc(N)cc1,,2.11 µM (active)
Nc1nc(-c2ccccc2)c(Br)c(=O)[nH]1,87.9% (inactive),
COc1cc([C@@H](CC(=O)O)c2ccc(C)c(CN3C[C@@H](C)Oc4ccccc4S3(=O)=O)c2)cc2nnn(C)c12,,7.42 µM (active)
CCCCC(CC)COC(=O)c1ccccc1O (stereo not given),,5.96 µM (active)
O=C(Nc1cccc(Nc2cc(Nc3cccc(C(F)(F)F)c3)ncn2)c1)C1CC1,,0.259 µM (active)
Clc1cc2c(NC3CCCC3)nnc(-c3ccncc3)c2cc1Cl,,13.2 µM (active)
CC[C@@]1(O)C(=O)OCc2c1cc1n(c2=O)Cc2c-1nc1ccccc1c2CCNC(C)C,,0.0059 µM (active)
CNc1cc2c(Nc3cccc(Br)c3)ncnc2cn1,,23.1 µM (active)
CN(C)C(=O)Oc1ccc[n+](C)c1,85.4% (inactive),
Cc1cc(C)cc(OCC2CNC(=O)O2)c1 (stereo not given),80.5% (inactive),

# — PubChem BioAssay (NCATS)
